# Source: PubChem BioAssay
# A selection follows.
# aSyn 5UTR act – Activators via SNCA 5'UTR binding, MLPCN; 300,000 tested, 7.1% active; activity score, % (tested at 7.5 µM), hits read low; alpha-synuclein 5'UTR reporter, activators screen; in the data active means activity score below about -60%
# Hits are given with their value; – = inactive.
SMILES,aSyn 5UTR act
COC(=O)C1C(=O)c2c([nH]c(C(=O)OC3CCCC3)c2C)CC1C (stereo not drawn),-131
Cc1ccc(-c2cnn(-c3cccc([N+](=O)[O-])c3)c2N)cc1,-105
CSc1ccccc1OCc1cc(C(=O)N2CCN(c3ccccc3)CC2C)no1 (stereo not drawn),-108
O=C(N/N=C/c1ccccc1O)C1CC(=O)N(c2ccc(Cl)cc2)C1 (stereo not drawn),–
O=C(Nc1ccc(NC(=O)C2CC2)nc1)c1ccccc1F,-95.1
COc1ccc(C(C#N)=C2C=CC(=NO)C=C2)cc1,-148
O=C(O)c1ccccc1-c1ccccc1C(=O)Nc1ccc(-c2nc3cc(Cl)ccc3o2)cc1,-77.3
CCCCSc1nnc2c(n1)[nH]c1ccccc12,-135
N#CC1(NC(=O)Cn2ncc(Cl)c(Cl)c2=O)CCCCC1,-206
CCOC(=O)c1c(C)[nH]c(C(=O)N/N=C/c2cccc(OC)c2)c1C,-104
COc1ccc(C(=O)Nc2ccc(Cl)c(Cl)c2)c(OC)n1,-104
CCN1CCN(C(=S)c2ccc(-c3ccccc3)cc2)CC1,–
Cc1cc(NCCN2CCOCC2)c2ccc3ccccc3c2n1,-131.8
Cc1nc2cc(-c3ccccc3)nn2c(C)c1CCC(=O)N1CCN(c2ccccc2)CC1,–
CC(=O)c1ccc(NC(=O)c2ccc(C)c(Br)c2)cc1,-125.5
COc1ccc(-c2cc(-c3ccc(C)cc3)n[nH]2)c(O)c1,-143.7
CCOC(=O)C(=Cc1ccc(OCc2ccc([N+](=O)[O-])cc2)c(OC)c1)C(=O)OCC,-267
CC(=O)c1cccc(NC(=O)c2ccc3c(Cl)c4c(nc3c2)CCCC4)c1,-83
S=C(Nc1cccc2ccccc12)NC1CCCCC1,-195
COc1cccc(NC(=O)c2c(C)nn(-c3ccccc3)c2Cl)c1,-137
Cc1nn(Cc2ccccc2Cl)c2sc(C(=O)NCCCn3ccnc3)cc12,-105
O=c1nc(Nc2ccc(OCc3ccccc3)cc2)sc2ncccc12,-96
COc1ccc(CNC(=O)Nc2ccccc2)cc1,-114
COc1ccc(NCN2C(=O)C3C4C=CC(C4)C3C2=O)cc1 (stereo not drawn),-67
C=CCNC(=S)Nc1ccc(N(C)C)cc1,-70
SMILES,aSyn 5UTR act
Cc1cc(/C=C2\SC(=S)NC2=O)c(C)n1-c1cccc(O)c1,-110.7
Cc1nc(-c2ccc(NC(=O)c3ccco3)cc2)cs1,–
O=C(N/N=C/c1ccc(Cl)cc1)C1CC12CCC2 (stereo not drawn),-110
CC(=O)c1ccc(NC(=O)c2cccc(NC(=O)c3ccccc3)c2)cc1,-116
c1ccc(CSc2n[nH]c(-c3ccco3)n2)cc1,-63.7
Cc1ccc2nc(-c3ccc(NS(=O)(=O)c4ccc(F)c(F)c4)cc3)sc2c1,-124
COc1ccc(CNC(=O)c2ccc(C(C)C)cc2)cc1,-181
S=c1nc[nH]c2nc[nH]c12,–
Cc1cc(Br)ccc1-n1[nH]c(C)c(C=Nc2cccc3nsnc23)c1=O,-69.9
Cc1cc2c(cc1C)CN(c1ccccc1)C2,-90
Cc1cc(C)nc(Nc2n[nH]c(-c3ccc(C(C)(C)C)cc3)n2)n1,-129
COc1cccc(NC(=O)c2nnn(CCc3ccccc3)c2N)c1,-127
Cc1cccc(-n2cnc(C(=O)N/N=C/c3ccccc3)c2)n1,-77.8
Cn1c(CN2CCCCC2)nc2cc(NC(=O)c3ccccc3)ccc21,-73
CCOc1ccc(NC(=S)NC(=O)/C=C/c2ccc(Br)cc2)c([N+](=O)[O-])c1,-79
Cc1[nH]c2ccccc2c1/C=N/Nc1cccc(C(=O)O)c1,-101
COc1cccc(OCc2cc(/C=N/NC(=O)c3ccn[nH]3)ccc2OC)c1,-71
Cc1c(C(=O)Nc2ccccc2F)sc2nc3n(c(=O)c12)CCC3,-111
O=C(NCC1CCCO1)c1ccc2c3n(nc2c1)-c1ccccc1CO3 (stereo not drawn),-103
Clc1cccc(N/N=C(\Cc2nc3ccccc3[nH]2)c2ccccc2)c1,-102
COc1cccc(Nc2nc(-c3cccnc3)cs2)c1,-173
COc1ccc2occ(C(=O)c3ccccc3)c2c1,-133
N#C/C(=C\c1cccs1)C(=O)NCC1CCCO1 (stereo not drawn),-66.1
CCOC(=O)c1sc(=NC(=O)c2c(F)cccc2F)n(C)c1C,-103.5
CSc1ccccc1C(=O)Nc1ccc(C)c(C)c1,-130
SMILES,aSyn 5UTR act
Cc1ccc2sc(N(CCCN(C)C)C(=O)c3ccc(S(=O)(=O)N(C)Cc4ccccc4)cc3)nc2c1C,-73
COc1cccc(NC(=O)c2ccc(C(=O)c3ccccc3)o2)c1,-147.3
COc1ccc(NC(=O)c2cc(C)on2)cc1,-106
CC(C)(C)CC(=O)Nc1cccc(-c2cn3cccnc3n2)c1,-107.2
Cc1noc(C)c1CSc1nc2[nH]ncc2c(=O)n1-c1ccccc1,–
Brc1ccc(-c2ccc(/C=N/Nc3nc4ccccc4[nH]3)o2)cc1,-227
O=C(Nc1ccc2c(c1)OCCO2)c1cc2sccc2n1Cc1ccccc1,-102
Fc1cc(F)c2nc(Nc3nc4cc5c(cc4s3)OCO5)sc2c1,-176
Cc1ccc(-c2csc(NC(=O)N3CCOCC3)n2)cc1,-103.5
COc1ccc(C)cc1NC(=O)c1nnn(Cc2cccc(C(F)(F)F)c2)c1N,–
COc1ccc2c(c1OC)C(=O)N1C(C(=O)O)Cc3c([nH]c4ccccc34)C21 (stereo not drawn),-66
c1ccc2oc(CCc3nc4ccccc4o3)nc2c1,-99
Nc1ccc2nc3c(=O)n(C4CCCCC4)c(=O)[nH]c3nc2c1,-130
N/C(=N\OC(=O)COc1ccc(Cl)cc1Br)c1cccnc1,-157.1
O=C(Nc1ccc(Cl)cc1Cl)c1cc2ccccc2o1,-110
Cc1ccc(NC(=O)c2ncc(Cl)c(Cl)c2Cl)cc1C,-164
Cc1ccc(C(=O)Nc2ccsc2C(=O)O)cc1,-141.0
Cc1nc(OCc2ccccc2)c2sc3nc4c(cc3c2n1)COC(C)(C)C4,-184.6
Cc1cc(C)c(C#N)c(SCc2cn3ccccc3n2)n1,-87.5
Cc1ocnc1C(=O)Nc1ccc(Cl)cc1,-167
CCOC(=O)N1CCN(/C=C(\C#N)c2nc3ccccc3s2)CC1,-94
CCN(CC(=O)NCc1ccc(F)cc1)C(=O)/C=C/c1ccc(S(=O)(=O)N(CC)CC)cc1,-79.0
COc1ccc(-c2cc(C(=O)Nc3ccc(C(N)=O)cc3)c3ccccc3n2)cc1,-119.4
CCn1nnc(NC(=O)c2sc3ccccc3c2Cl)n1,-82
O=C(Nc1nc(-c2ccc3c(c2)OCCO3)cs1)C1CCCC1,-151
SMILES,aSyn 5UTR act
CCCCOc1ccc(-c2nnn(CC(=O)NCc3ccco3)n2)cc1,-165
CCCc1ccc2oc(C(=O)N(Cc3nccn3C)C(C)C)c(C)c2c1,-73
C=CCn1cccc(C(=O)Nc2ccc(OCC)cc2)c1=O,-155
Clc1ccc(/C=N/NC(=Nc2ccccc2)c2ccccn2)c(Cl)c1,-82
COc1ccc(-c2cc(C(=O)Nc3cc(C)on3)no2)cc1,-71
Fc1ccc(COc2ccc(C(=S)N3CCCC3)cc2)cc1,-77.4
CCn1cnc2cc(NCc3ccc(C)cc3)ccc21,-128
CCS(=O)(=O)Nc1cccc(C2=NN(C(=O)c3ccco3)C(c3ccco3)C2)c1 (stereo not drawn),-73.4
O=C(O)c1ccc2c(c1)C(=O)N(c1ccc(C(=O)OCC(=O)c3ccccc3)cc1)C2=O,-62
O=C(CCCN1C(=O)/C(=C/c2ccccc2Cl)SC1=S)NNC(=O)c1ccc(Cl)cc1Cl,–
O=C(COC(=O)c1ccc(-c2nnc(-c3ccccc3)o2)cc1)c1ccccc1,-126
Cc1cc(C(=O)COC(=O)Cc2n[nH]c(=O)c3ccccc23)c(C)n1-c1ccc2c(c1)OCCO2,-100
Cc1ccc(NC(=O)c2cn(-c3cccc(C)n3)cn2)cc1,-212.4
C/C(=N\Nc1ccc(F)cc1F)c1ccc(N2CCOCC2)cc1,-95.7
CCn1nnc(NC(=O)c2cc3ccccc3o2)n1,-168.0
CC(C)c1ccc(C(O)Cc2nc3ccccc3n2C)cc1 (stereo not drawn),-102.4
CC(C)(C)OC(=O)COc1ccc(/C=N/NC(=O)CN2CCCCC2)cc1,-86
Cc1cc(NC(=O)COc2ccccc2C)no1,-115.9
Cc1nc(C)c(-c2ccc(SCc3ccccc3F)nn2)s1,-150.7
Cc1cc(C(=O)COC(=O)C2=COCCO2)c(C)n1-c1cccc(F)c1,-156
